From PubChem BioAssay (NCATS)
Records with an inconclusive call do not appear. Active and inactive are the calls of the source. The call rests on the fitted dose curve; in most records, active means well fitted cell-killing curve with a large enough effect; inconclusive means small, poorly fitted or top-dose-only effect; inactive means no such curve, though single readings can be large or run the other way.
Potency means the concentration at half of the fitted maximal effect.

Assay: qHTS of pediatric cancer cell lines to identify multiple opportunities for drug repurposing: Confirmatory screen for U-2 OS cells (AID 1347122); further: nearly all actives have a fitted effect of over 65% in size
Settings: U-2 OS osteosarcoma cell viability; series mostly up to 45.9 µM
How it was run: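 Viability after 48 h compound treatment at 37C, 500-1,000 cells/well, read as ATP luminescence with CellTiter-Glo. Primary screens used 11-point (MIPE, 0.78 nM-46 µM) or 8-point (NPC, 0.59 nM-46 µM) final concentrations; follow-up screens used 11-point dilutions.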
With `CC=C(C)C(=O)O[C@H]1C(C)=C[C@]23C(=O)[C@@H](C=C(CO)[C@@H](O)[C@]12O)[C@H]1[C@@H](C[C@H]3C)C1(C)C` the Potency was 23.3 nM (active).
For `Cc1nnc(C(C)C)n1C1C[C@H]2CC[C@@H](C1)N2CC[C@H](NC(=O)C1CCC(F)(F)CC1)c1ccccc1` (some centres undefined), the Potency was “inactive”.
In the case of `CC1(C)CCC2=C(O1)c1ccccc1C(=O)C2=O`, the Potency is reported as 23300 nM (active).
For `CO[C@H]1C[C@@H]2CC[C@@H](C)[C@@](O)(O2)C(=O)C(=O)N2CCCC[C@@H]2C(=O)O[C@H]([C@H](C)C[C@@H]2CC[C@H](OP(C)(C)=O)[C@H](OC)C2)CC(=O)[C@H](C)C=C(C)[C@@H](O)[C@@H](OC)C(=O)[C@H](C)C[C@H](C)C=CC=CC=C1C`, the Potency was 14700 nM (active).
For `CC(=O)Nc1ccc([C@H](C)C(=O)Nc2ncc(C(C)C)s2)cc1`, the Potency was 1470 nM (active).
In the case of `O=C(NCc1ccncc1)C12C[C@H]3C[C@@H](C1)CC(c1ccc(Cl)cc1)(C3)C2`, the Potency is reported as 26100 nM (active).
With `Cc1cc(OCCCc2c(C(=O)O)n(Cc3cccnc3)c3c(-c4c(COc5ccc(N6CCN([S+](C)(=O)[O-])CC6)cc5)nn(C)c4C)cccc23)cc(C)c1Cl` the Potency was 2610 nM (active).
With `O=c1cc(-c2ccc(O)cc2)oc2cc(O)cc(O)c12` the Potency was “inactive”.
For `NS(=O)(=O)c1cccc2c1C(=O)c1cccc(O)c1C2=O`, the Potency was 1040 nM (active).
